According to PubChem BioAssay AID1626 (SRMLSC, 2009):
The whole screen tested about 220,000 compounds, of which about 2,000 (0.91%) were called active. About 2% were inconclusive and are not listed. Rule as the data show it: inconclusive = inhibition above about 80% without an active follow-up result; inactive = below that; test concentration not stated here. Only a sample is shown. Measured potencies and affinities stand elsewhere.

Experiment: M. tuberculosis H37Rv growth inhibitors, H37Rv strain (AID 1626);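 also: bacteria incubated seven days before Alamar blue readout; 0% = bacteria only wells and 100% = bacteria with antibiotic wells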
Settings: hits give high values, concentration not given here

| Structure (SMILES) | inhibition |
| --- | --- |
| CCn1c(=O)cc(N2CCN(C(=O)c3ccco3)CC2)[nH]c1=O | 11.9% (inactive) |
| O=C(COC(=O)C1CC1)Nc1ccc2[nH]c(=O)[nH]c2c1 | 1.3% (inactive) |
| CCOC(=O)CSc1cc(C)nc2ccc(OC)cc12 | -0.58% (inactive) |
| COC(=O)CSc1cc(C)nc2ccc(OC)cc12 | 10.7% (inactive) |
| CCCCOC(=O)C1=C(C)Nc2ncnn2C1c1cccc(OC)c1 (stereo not drawn) | -2.89% (inactive) |
| Cc1[nH]c2ccccc2c1/C=N/NC(=O)CNC(=O)c1ccccc1 | -7.99% (inactive) |
| Cc1cc(C)n(CC(C)NCc2cn[nH]c2-c2ccc(C)c(C)c2)n1 (stereo not drawn) | 1.18% (inactive) |
| CC1=C(/C=C/C(C)=C/C=C/C(C)=C/C(=O)O)C(C)(C)CCC1 | -5.32% (inactive) |
| CC1=C(/C=C/C(C)=C/C=C/C(C)=C\C(=O)O)C(C)(C)CCC1 | -10.9% (inactive) |
| CN(C)c1ccc(N=Nc2ccccc2C(=O)OCC(=O)N(C)C2CCCCC2)cc1 | 27.3% (inactive) |
| CN(C)c1ccc(N=Nc2ccccc2C(=O)OCC(=O)NC2CCCC2)cc1 | 46% (inactive) |
| Nc1cc(C(=O)c2cccs2)ccc1Cl | -7.59% (inactive) |
| Cc1ncc([N+](=O)[O-])n1CC(=O)NC(C)(C)C | -1.73% (inactive) |
| CC(=O)N/C(=C\c1ccc(F)cc1)C(=O)N(C)C | -5.54% (inactive) |
| COc1ccc(N2CCN(C(CNC(=O)c3cccc(Cl)c3)c3cccnc3)CC2)cc1 (stereo not drawn) | -9.59% (inactive) |
| OC(CNCCc1ccccc1)COc1ccc(OCC(O)CNCCc2ccccc2)cc1 (stereo not drawn) | -6.51% (inactive) |
| COc1ccc(CCNCC(O)COc2cccc(Br)c2)cc1 (stereo not drawn) | -1.52% (inactive) |
| CCN(CC)S(=O)(=O)c1ccc(N2CCOCC2)c(NC(=O)c2cccc3ccccc23)c1 | 11.2% (inactive) |
| CC1CN(C(=O)c2cccc(S(=O)(=O)N3CCOCC3)c2)CC(C)O1 (stereo not drawn) | -11.8% (inactive) |
| Cc1ccccc1-n1ncc(C(C)NC(=O)c2ccccc2)c1C (stereo not drawn) | -0.68% (inactive) |
| O=C(NCc1ccccc1)NC(=O)c1ccccc1 | -2.58% (inactive) |
| COCCN=C1Sc2nc3cc(C)c(C)cc3cc2CN1Cc1cccs1 | 10% (inactive) |
| COCCN=C1Sc2nc3ccc(C)cc3cc2CN1Cc1ccco1 | -8.23% (inactive) |
| O=C(O)c1cn(-c2ccc(F)c(F)c2)c2c(F)c(F)c(F)c(F)c2c1=O | 6.77% (inactive) |

| Structure (SMILES) | inhibition |
| --- | --- |
| Cc1c(-n2cc(C(=O)O)c(=O)c3cc(F)c(N4CCCC4)c(F)c32)c(=O)n(-c2ccccc2)n1C | 3.58% (inactive) |
| COC(=O)c1c(N2C(=O)[C@H]3[C@@H](C2=O)[C@]2(C(=O)Nc4c2ccc(C)c4C)N2CCC[C@@H]32)sc(C)c1C | 4.68% (inactive) |
| CN(C)c1ccc(/C=N/N=C(N)N)cc1[N+](=O)[O-] | -2.01% (inactive) |
| O=c1c2cc(NC(=S)N3CCCC3)ccc2nc2n1CCCCC2 | 5.39% (inactive) |
| O=C(O)C12C[C@H]3C[C@@H](C1)CC(n1ncc(N4CCN(c5ccccc5)CC4)c(Cl)c1=O)(C3)C2 | -7.44% (inactive) |
| Cc1ccc(N=CC2=C(O)CC(c3ccco3)CC2=O)cc1 (stereo not drawn) | -4.64% (inactive) |
| CCc1ccc(N=CC2=C(O)CC(c3ccco3)CC2=O)cc1 (stereo not drawn) | 81% (inactive) |
| COC(=O)c1[nH]c2cccc(OC)c2c1NC(=O)CCN1CCC(C(N)=O)CC1 | -3.72% (inactive) |
| CNC(=O)c1csc(-c2ccc(C)cc2)n1 | -5.14% (inactive) |
| CNC(=O)c1csc(-c2ccncc2)n1 | -3.82% (inactive) |
| O=C(O)c1ccc(-c2nc(-c3ccc(Cl)c(Cl)c3)cs2)cc1 | 8.4% (inactive) |
| O=C(O)c1ccc(-c2nc(-c3ccccc3)cs2)cc1 | -1.73% (inactive) |
| CC(C)OCCCNS(=O)(=O)c1ccc2c(c1)OCCO2 | 2.36% (inactive) |
| CN(C(=O)CO/N=C/c1ccc(OC(F)F)cc1)C1CCS(=O)(=O)C1 (stereo not drawn) | 8.36% (inactive) |
| CCOc1ccc(-c2cc(CCCC(=O)NCCC(C)C)no2)cc1 | -2.14% (inactive) |
| CCOc1ccc(-c2cc(CCCC(=O)NCCCOC)no2)cc1 | 4.11% (inactive) |
| CCOc1ccc(-c2cc(CCCC(=O)NCCc3ccccc3)no2)cc1 | 4.69% (inactive) |
| CCOc1ccc(-c2cc(CCCC(=O)Nc3cc(OC)ccc3OC)no2)cc1 | 9.58% (inactive) |
| CN(C)c1nc(-c2ccccn2)nnc1-c1ccccc1 | 68% (inactive) |
| C=CCNc1nc(-c2ccccn2)nnc1-c1ccccc1 | 37% (inactive) |
| Cc1ccn(C(=O)c2cc3c(C)nn(-c4ccccc4)c3s2)n1 | 10.1% (inactive) |
| CC(C)(O)C(=O)NNC(=S)Nc1ccc(F)c(Cl)c1 | 14.7% (inactive) |
| COC(=O)C1=C(SC)N(c2ccc(OC)cc2)C(c2ccccc2)CC1=O (stereo not drawn) | -3.65% (inactive) |
| COc1ccc(N2C(=O)C3CCCN3C2c2ccccc2F)cc1 (stereo not drawn) | -5.95% (inactive) |

| Structure (SMILES) | inhibition |
| --- | --- |
| Cc1ccc(N2C(=O)C(CN3CCCC3)C2c2ccccc2)cc1 (stereo not drawn) | 27.1% (inactive) |
| Cc1ccc(N2C(=O)C(CN(C)C)C2c2ccccc2)cc1 (stereo not drawn) | -4.35% (inactive) |
| O=C1c2ccccc2NC(c2ccc3c(c2)OCCO3)N1c1ccc2c(c1)OCCO2 (stereo not drawn) | -7.93% (inactive) |
| O=C(O)C1CC(=O)N(c2ccc3c(c2)OCCO3)C1 (stereo not drawn) | 5.06% (inactive) |
| O=C(NN1CCOCC1)c1cc(-c2ccc(Br)cc2)nc2ccccc12 | 7.15% (inactive) |
| CC(=O)NCCC(=O)Nc1ccc(F)cc1C | -1.47% (inactive) |
| Cc1nn(-c2cccc([N+](=O)[O-])c2)c(N)c1-c1ccccc1 | 7.18% (inactive) |
| COCCNc1nc(-c2ccc(OC)cc2)c(-c2ccc(OC)cc2)s1 | 15.7% (inactive) |
| Cc1csc(Cn2c(CN(C)C)nc3ccccc3c2=O)n1 | 5.39% (inactive) |
| COc1cc([N+](=O)[O-])cc(CN2CCCCC2)c1O | 2.21% (inactive) |
| O=C(CN1CCc2ccccc2C1)NC1CCCC1 | -13.6% (inactive) |
| CCC(=O)N(Cc1c(C)nn(-c2ccccc2)c1Cl)c1ccc(Cl)cc1 | 8.67% (inactive) |
| CC(=O)N(Cc1c(C)nn(-c2ccccc2)c1Cl)c1ccc(Cl)cc1 | -13.6% (inactive) |
| CCn1cc(C(=O)OCC(=O)c2ccc(Cl)cc2)c(=O)c2ccc(C)nc21 | -8.38% (inactive) |
| O=C1CC(c2ccc(F)cc2)Sc2nc(C34CC5CC(CC(C5)C3)C4)nn21 (stereo not drawn) | 5.92% (inactive) |
| Cc1ccc(SCn2nnc3ccccc3c2=O)c(C)c1 | -6.38% (inactive) |
| COc1ccc2nc(/C=N/NC(=O)[C@@H]3CCCN3C(=O)OC(C)(C)C)ccc2c1 | -1.11% (inactive) |
| O=C(COc1ccc(Cl)cc1)Nc1nnc(-c2ccco2)o1 | 0.85% (inactive) |
| CC(=O)Nc1cccc(-c2nnc(-c3ccccc3)o2)c1 | -12.3% (inactive) |
| O=C(COc1ccccc1)Nc1nnc(-c2ccccc2)o1 | 12.6% (inactive) |
| Clc1ccc(-c2nnc(NC3=NCCCCC3)o2)cc1 | -12.1% (inactive) |
| O=C(NCc1nnc2n1CCCCC2)c1ccc(Cl)cc1Cl | -8.85% (inactive) |
| CC(=O)Nc1ccc2c(c1)CCCC2 | 0.76% (inactive) |
| CCN(CC)S(=O)(=O)c1ccc(N=N/C(C(C)=O)=C(/C)O)cc1 | -10.5% (inactive) |

| Structure (SMILES) | inhibition |
| --- | --- |
| Cc1c(C#N)c(N=CN(C)C)c(C(=O)c2ccc(Br)cc2)n1-c1ccc(Cl)cc1 | 1.78% (inactive) |
| CCn1c(C)nc2cc(S(=O)(=O)N3CCCCC3)ccc21 | -10.8% (inactive) |
| C=C1C(=O)O[C@@H]2C[C@@H](C)[C@H]3C=CC(=O)[C@]3(O)C[C@@H]12 | -7.5% (inactive) |
| C[C@@H]1C[C@@H]2OC(=O)[C@]3(C)[C@H]2[C@@H](OC3(C)O)[C@]2(C)C(=O)C=C[C@H]12 (stereo partly drawn) | -4.34% (inactive) |
| CC(=O)O[C@@H]1[C@H]2[C@@H](C[C@@H](C)[C@@H]3C=CC(=O)[C@@]13C)OC(=O)[C@@H]2C | -0.99% (inactive) |
| CC(=O)O[C@@H]1[C@H]2[C@@H](C[C@@H](C)[C@@H]3CCC(=O)[C@@]13C)OC(=O)[C@@H]2C | -3.15% (inactive) |
| C=C1C(=O)O[C@H]2[C@H]1[C@H](OC(=O)CC(=O)O[C@@H]1C[C@@H](C)[C@@H]3C=CC(=O)[C@@]3(C)[C@H]3OC(=O)C(=C)[C@H]13)C[C@@H](C)[C@H]1C=CC(=O)[C@]12C | -7.78% (inactive) |
| COc1ccc(NC(=O)CCc2nc3ccccc3[nH]2)cc1 | -2.77% (inactive) |
| CC(C)c1nc2c([nH]1)c(=O)n(C)c(=O)n2C | -8.57% (inactive) |
| CC(C)Cc1cc(C(=O)Nc2ccc(Br)cc2)no1 | 68.8% (inactive) |
| CCCc1cc(C(=O)Nc2ccc(C(C)=O)cc2)no1 | 79.7% (inactive) |
| Cc1cc(C(=O)Nc2c(F)cc(F)cc2Br)no1 | 16.4% (inactive) |
| CC(C)c1cc(C(=O)Nc2cc(Br)ccc2O)no1 | 43.5% (inactive) |
| O=C(Nc1c(F)cc(F)cc1Br)c1cc(-c2ccc(O)cc2)on1 | 73.7% (inactive) |
| CCCc1cc(C(=O)Nc2cc(Br)ccc2O)no1 | 78.3% (inactive) |
| CCOC(=O)C1CCCN(C(=O)c2cccc(NC(=O)C(CC)CC)c2)C1 (stereo not drawn) | -1.45% (inactive) |
| CCCCCOc1ccc(C)cc1CN(CCCl)CCCl | 5.72% (inactive) |
| CCOC(=O)CNc1c(N2CCN(c3ccccn3)CC2)c(=O)c1=O | 0.74% (inactive) |
| COCCn1c(C)cc(C(=O)COC(=O)c2ccc3c(c2)NC(=O)CS3)c1C | 3.82% (inactive) |
| N#C/C(=C\c1cn[nH]c1-c1ccc(Cl)cc1)C(=O)NC1CC1 | 9.87% (inactive) |
| CCOC(=O)COc1cc(=O)n(CC)c2ccccc12 | 7.42% (inactive) |
